Among all 5,500 compounds or so, about 2,000 (36%) were called active. About 18% were inconclusive and are not listed. No stated cut-off is given here; in the data, active means normalized growth mostly below about 0.91 (no sharp cut-off); inconclusive means no clear call, values can overlap the other calls; inactive means mostly above about 0.92. This is one part of the list.
Assay: chemical genetic growth profiling, strain panel (AID 1159580);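 further: tested at 20 µM; growth read once vehicle control cultures reached saturation at 30 °C; 1 = growth at the plate median or of vehicle wells; lower values mean less growth of the strain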
Conditions: growth OD

Measured: normalized growth

CC(=O)OC(C)(C)[C@@H]1Cc2cc3ccc(=O)oc3cc2O1
inactive: S. cerevisiae deletion strains, locus YJR066W, strain TOR1, hits give low values 0.928 | S. cerevisiae deletion strains, locus YJR075W, strain HOC1, hits give low values 0.992 | S. cerevisiae deletion strains, locus YKL009W, strain mrt4, hits give low values 1.03 | S. cerevisiae deletion strains, locus YKL068W, hits give low values 1.01 | S. cerevisiae deletion strains, locus YKL085W, strain MDH1 (second series), hits give low values 0.998 | S. cerevisiae deletion strains, locus YKL085W, strain MDH1, hits give low values 0.998 | S. cerevisiae deletion strains, locus YKL160W, strain elf1, hits give low values 1.02 | S. cerevisiae deletion strains, locus YKL190W, strain CNB1, hits give low values 1.01 | S. cerevisiae deletion strains, locus YKR001C, strain vps1, hits give low values 1 | S. cerevisiae deletion strains, locus YKR026C, strain gcn3, hits give low values 0.957 | S. cerevisiae deletion strains, locus YKR091W, strain srl3, hits give low values 0.975 | S. cerevisiae deletion strains, locus YLL001W, strain dnm1, hits give low values 0.984 | S. cerevisiae deletion strains, locus YLL026W, hits give low values 0.97 | S. cerevisiae deletion strains, locus YLL041C, strain sdh2, hits give low values 0.984 | S. cerevisiae deletion strains, locus YLR027C, strain aat2, hits give low values 0.962 | S. cerevisiae deletion strains, locus YLR039C, strain RIC1, hits give low values 1.07 | S. cerevisiae deletion strains, locus YLR058C, strain SHM2, hits give low values 0.999 | S. cerevisiae deletion strains, locus YLR102C, strain apc9, hits give low values 1 | S. cerevisiae deletion strains, locus YLR113W, strain HOG1, hits give low values 1.04 | S. cerevisiae deletion strains, locus YLR221C, strain rsa3, hits give low values 1.01 | S. cerevisiae deletion strains, locus YLR258W, strain gsy2, hits give low values 0.951 | S. cerevisiae deletion strains, locus YLR262C, strain YPT6 (second series), hits give low values 1.01 | S. cerevisiae deletion strains, locus YLR262C, strain YPT6, hits give low values 1.07 | S. cerevisiae deletion strains, locus YLR268W, strain sec22, hits give low values 1.04 | S. cerevisiae deletion strains, locus YLR320W, strain mms22, hits give low values 0.956 | S. cerevisiae deletion strains, locus YLR330W, strain CHS5, hits give low values 1 | S. cerevisiae deletion strains, locus YLR342W, strain FKS1 (second series), hits give low values 0.994 | S. cerevisiae deletion strains, locus YLR342W, strain FKS1, hits give low values 0.969 | S. cerevisiae deletion strains, locus YLR357W, strain rsc2, hits give low values 0.971 | S. cerevisiae deletion strains, locus YLR370C, strain arc18, hits give low values 0.973 | S. cerevisiae deletion strains, locus YLR371W, strain rom2, hits give low values 1.03 | S. cerevisiae deletion strains, locus YLR384C, strain iki3, hits give low values 0.979 | S. cerevisiae deletion strains, locus YLR418C, strain cdc73, hits give low values 0.975 | S. cerevisiae deletion strains, locus YML016C, strain PPZ1, hits give low values 0.999 | S. cerevisiae deletion strains, locus YML032C, strain rad52, hits give low values 0.987 | S. cerevisiae deletion strains, locus YML120C, strain ndi1, hits give low values 0.99 | S. cerevisiae deletion strains, locus YML124C, strain tub3, hits give low values 0.994 | S. cerevisiae deletion strains, locus YMR058W, strain fet3, hits give low values 0.969 | S. cerevisiae deletion strains, locus YMR078C, strain ctf18, hits give low values 1.01 | S. cerevisiae deletion strains, locus YMR125W, strain sto1, hits give low values 0.941 | S. cerevisiae deletion strains, locus YMR129W, hits give low values 0.962 | S. cerevisiae deletion strains, locus YMR205C, strain PFK2, hits give low values 0.915 | S. cerevisiae deletion strains, locus YMR223W, strain ubp8, hits give low values 0.982 | S. cerevisiae deletion strains, locus YMR231W, strain pep5, hits give low values 0.968 | S. cerevisiae deletion strains, locus YMR263W, strain SAP30, hits give low values 0.997 | S. cerevisiae deletion strains, locus YMR307W, strain GAS1, hits give low values 1.03 | S. cerevisiae deletion strains, locus YNL067W, strain RPL9B, hits give low values 0.999 | S. cerevisiae deletion strains, locus YNL071W, strain lat1, hits give low values 0.985 | S. cerevisiae deletion strains, locus YNL183C, strain NPR1, hits give low values 0.983 | S. cerevisiae deletion strains, locus YNL209W, strain ssb2, hits give low values 0.975 | S. cerevisiae deletion strains, locus YNL233W, strain BNI4, hits give low values 0.988 | S. cerevisiae deletion strains, locus YNL248C, strain rpa49, hits give low values 1.02 | S. cerevisiae deletion strains, locus YNL250W, strain rad50, hits give low values 1.01 | S. cerevisiae deletion strains, locus YNL271C, strain bni1, hits give low values 1 | S. cerevisiae deletion strains, locus YNL298W, strain CLA4, hits give low values 1.01 | S. cerevisiae deletion strains, locus YNL307C, strain MCK1, hits give low values 1 | S. cerevisiae deletion strains, locus YNL322C, strain KRE1 (second series), hits give low values 0.951 | S. cerevisiae deletion strains, locus YNR049C, strain mso1, hits give low values 0.955 | S. cerevisiae deletion strains, locus YNR052C, strain pop2, hits give low values 1 | S. cerevisiae deletion strains, locus YOL012C, strain htz1 0.921 | S. cerevisiae deletion strains, locus YOL147C, strain pex11, hits give low values 0.997 | S. cerevisiae deletion strains, locus YOR001W, strain rrp6, hits give low values 1.01 | S. cerevisiae deletion strains, locus YOR061W, strain CKA2, hits give low values 1.01 | S. cerevisiae deletion strains, locus YOR069W, strain VPS5, hits give low values 1 | S. cerevisiae deletion strains, locus YOR070C, strain gyp1, hits give low values 0.995 | S. cerevisiae deletion strains, locus YOR080W, strain dia2, hits give low values 0.982 | S. cerevisiae deletion strains, locus YOR083W, strain WHI5, hits give low values 1.02 | S. cerevisiae deletion strains, locus YOR106W, strain vam3, hits give low values 1.02 | S. cerevisiae deletion strains, locus YOR136W, strain idh2, hits give low values 0.999 | S. cerevisiae deletion strains, locus YOR144C, strain elg1, hits give low values 1 | S. cerevisiae deletion strains, locus YOR184W, strain ser1, hits give low values 0.968 | S. cerevisiae deletion strains, locus YOR231W, strain MKK1, hits give low values 0.963 | S. cerevisiae deletion strains, locus YOR265W, strain rbl2, hits give low values 0.976 | S. cerevisiae deletion strains, locus YOR270C, strain vph1, hits give low values 0.935 | S. cerevisiae deletion strains, locus YOR290C, strain snf2, hits give low values 0.916 | S. cerevisiae deletion strains, locus YOR316C, strain cot1, hits give low values 0.995 | S. cerevisiae deletion strains, locus YPL051W, strain arl3, hits give low values 1 | S. cerevisiae deletion strains, locus YPL078C, strain atp4, hits give low values 0.993 | S. cerevisiae deletion strains, locus YPL106C, strain sse1, hits give low values 0.946 | S. cerevisiae deletion strains, locus YPL240C, strain hsp82, hits give low values 0.995 | S. cerevisiae deletion strains, locus YPL241C, strain CIN2, hits give low values 0.996 | S. cerevisiae deletion strains, locus YPL256C, strain CLN2, hits give low values 0.962 | S. cerevisiae deletion strains, locus YPR119W, strain clb2, hits give low values 1.02 | S. cerevisiae deletion strains, locus YPR141C, strain kar3, hits give low values 1 | S. cerevisiae deletion strains, locus YPR163C, strain tif3, hits give low values 1 | S. cerevisiae deletion strains, locus YPR167C, strain met16, hits give low values 1 | S. cerevisiae deletion strains, strain wtn01, hits give low values 1.01 | S. cerevisiae strains, strain wild type, hits give low values 1

From PubChem BioAssay AID1159580 (chemical genetic matrix, 2015)
